Measured values reported in ChEMBL document CHEMBL3988442, “University of Dundee, Small-Polar-MMV Screening Library” (2021).
Hit rate of the full screen: of about 48,000 compounds, about 13,000 (27%) showed an effect of 50% or more. The list shows a part of the results.

Tested on: Wolbachia pipientis
Experiment: Anti-Wolbachia Cell-Based Screen
Format: functional
Design: scale not given: in the data most compounds retested in dose-response had high values
Settings: 5 µM

SMILES	Percent Effect [%]
Cl.Cl.Fc1ccc2c(c1)C1(CCNCC1)CC2NC1CC1 (configuration not stated)	108.3
Cc1nc(O)cc(CN2CC=C(c3cnn(-c4ccccc4)c3)CC2)n1	3.563
COCC1CC2(CCN(CC3CC3)CC2)CN1Cc1ccccn1.O=C(O)C(F)(F)F.O=C(O)C(F)(F)F (configuration not stated)	83.44
O=C(O)C(F)(F)F.O=C(O)C(F)(F)F.c1cc(CO[C@@H]2CN(Cc3ccoc3)[C@@H]3CCCO[C@@H]32)ccn1	101.1
Cc1noc(C)c1CN1C(=O)[C@H]2CC[C@@H]1CN(Cc1ncc[nH]1)C2	-9.267
CCCN1CCN(C(=O)c2cnccc2C)[C@H]2CS(=O)(=O)C[C@H]21	-10.68
CCN1C[C@@H]2CN(Cc3cccs3)C[C@@H]2C1=O.O=C(O)C(F)(F)F	-3.908
CO[C@H]1CN(Cc2ccc(C)o2)[C@@H]2CCCO[C@H]12.O=C(O)C(F)(F)F	-4.054
O=C(Nc1cc(C(F)(F)F)c[nH]c1=O)C1CCCN1 (configuration not stated)	84.36
Clc1ccccc1CNC(Cn1cncn1)c1ccccc1 (configuration not stated)	-5.969
CN(Cc1cncnc1)[C@H]1CN(CC2CC2)[C@@H]2CCCO[C@@H]21.O=C(O)C(F)(F)F.O=C(O)C(F)(F)F	-10.71
Cc1cc(C)nc(C2CCCNC2)n1.Cl.Cl (configuration not stated)	131.4
c1cc(CN2CC[C@H]3C[C@H](c4nc(C5CC5)cs4)O[C@@H]3C2)ccn1	0.1706
CC[C@H](C)[C@@H](CO)NC(C)Cc1ccc(C)cc1 (some centres not stated)	96.84
CC(C)N1CCOCC2(CN(Cc3ccccn3)CCO2)C1.O=C(O)C(F)(F)F.O=C(O)C(F)(F)F.O=C(O)C(F)(F)F (configuration not stated)	-11.42
CC(C)CN1C(=O)CO[C@@H]2CNC[C@H]21	-9.19
O=C(O)C(F)(F)F.O=C(O)C(F)(F)F.O=C1[C@H]2CN(Cc3ccoc3)C[C@H]2CN1Cc1ccncc1	1.4
Cc1cccc(CN2CC3C[C@]3(NC(=O)c3ccoc3)C2)n1 (some centres not stated)	-6.434
Cc1nnc([C@H]2CC[C@@H]3[C@@H](CCN3Cc3c(C)noc3C)O2)o1	0.6834

SMILES	Percent Effect [%]
C[C@@H]1C[C@H]2CN(Cc3nccs3)C[C@H]2O1.O=C(O)C(F)(F)F	-5.34
CC(C)(C)n1cc(C2=CCN(CCNC(N)=O)CC2)cn1	-16.31
O=C(CC1CC1)N[C@@H]1CN(Cc2cccnc2)C[C@@H]2CCCO[C@@H]21.O=C(O)C(F)(F)F.O=C(O)C(F)(F)F	-3.357
CO[C@@H]1CCN(Cc2cccs2)[C@@H]2CN(Cc3ccncc3)C[C@@H]21.O=C(O)C(F)(F)F.O=C(O)C(F)(F)F.O=C(O)C(F)(F)F	96.91
CCn1ncc(CN2CCCC(C(=O)c3ccc(Cl)cc3)C2)c1C (configuration not stated)	-8.229
c1cncc(C(Cn2cnnc2)N2CCOCC2)c1 (configuration not stated)	3.663
O=C(O)C(F)(F)F.O=C(O)C(F)(F)F.O=C(c1cccnc1)N1CCN2C[C@H](Oc3cncnc3)C[C@H]2C1	-8.279
CN(Cc1nc2ccsc2c(=O)[nH]1)C[C@@H]1CCCN2CCCC[C@H]12	9.481
Cn1cc(CN2CC[C@@H]3[C@@H]2CCN3C(=O)Cc2cccc(F)c2)cn1.O=C(O)C(F)(F)F	-1.291
O=C(CC1CCCC1)N1C[C@@H]2C[C@H]1CN2	-37.69
O=C(c1ccncc1)N1CCN2C[C@H](Oc3cncnc3)C[C@H]2C1	8.644
O=C1CSC(c2ccncc2)c2c[nH]nc2N1 (configuration not stated)	107.2
Cc1ncc(CN2CCC3(CCCN(CC4CCC4)C3)C2)cn1 (configuration not stated)	97.43
Cc1cc(CN(C)C(=O)CN2CCCC2=O)no1	135.7
O=C1CO[C@H]2CN(C3CCOCC3)C[C@H]2N1Cc1ccncc1	-21.59
Nc1ncccc1CN1C[C@H]2OC(=O)N(Cc3ccccn3)[C@H]2C1	0.5145
CN(C)C(=O)CN1C[C@@H]2OCCN(c3ncc(F)cn3)[C@@H]2C1	104.1
O=C(C[C@@H]1COC[C@H]2CN(CC3CC3)C[C@@H]12)NCc1cccnc1.O=C(O)C(F)(F)F.O=C(O)C(F)(F)F	86.58
Cc1cc(CN2CC[C@H]3C[C@H](C(=O)N(C)C)O[C@@H]3C2)no1	-3.331

SMILES	Percent Effect [%]
Cc1ncsc1CN1C[C@@H]2CN(Cc3cccnc3)CCO[C@@H]2C1	-8.283
CC(C)N1[C@H](CN(C)C)C[C@@H]2CN(c3ncc(F)cn3)CC[C@@H]21.O=C(O)C(F)(F)F.O=C(O)C(F)(F)F.O=C(O)C(F)(F)F	3.695
O=C(c1ccc[nH]1)N1CCCC2(CCCN2Cc2cccnc2)C1 (configuration not stated)	22.1
CC(C)(C)c1cc(=O)[nH]c(C2(N)CCCCC2)n1.Cl	-23.57
O=C(CC1CC1)N[C@@H]1CN(Cc2ccccn2)C[C@@H]2CCCO[C@@H]21.O=C(O)C(F)(F)F.O=C(O)C(F)(F)F	-3.839
O=C1NCC2(CCCN(Cc3cccnc3)C2)Oc2ccccc21 (configuration not stated)	95.18
O=C(O)C(F)(F)F.O=C(O)C(F)(F)F.O=C1CC2(CCN(Cc3cccnc3)C2)CN1c1cccc(F)c1 (configuration not stated)	15.74
O=C(c1ccc2c(c1)COC2)N1CCC(Nc2ccccc2)CC1	5.047
COCCNC(=O)C1(c2ccc(C)c(OC)c2)CCCC1	-0.08716
CN1CCN([C@@H]2CN(C(=O)c3ccnnc3)[C@@H]3CCCO[C@H]23)CC1	-8.561
CN1CCO[C@@H]2CN(C(=O)c3ccc4ncccc4c3)CC[C@@H]2C1.O=C(O)C(F)(F)F.O=C(O)C(F)(F)F	-8.044
CCN(C)c1ncc2c(c1C(=O)O)CCN(C1CCOC1)C2.O=C(O)C(F)(F)F.O=C(O)C(F)(F)F (configuration not stated)	-4.446
Cc1nc(CC(=O)N(C)C2CCCN(CCc3ccccc3)C2)cs1 (configuration not stated)	10.74
CC(C)N(C)Cc1cncc2c1CCN(CC(=O)N(C)C)C2.Cl.Cl.Cl	105.8
COCC(=O)NC(C)Cc1cccc(OC)c1 (configuration not stated)	-11.91
CCOC(=O)[C@@H]1[C@@H](c2ccccc2)CN2CCN(C(=O)N(C)C)C[C@H]12	91.13
CN(C)CCN(Cc1ccco1)C(=O)Cc1cn2ccsc2n1	1.866
N#Cc1cccc(N2CCCC3(CNCCO3)C2)n1.O=C(O)C(F)(F)F.O=C(O)C(F)(F)F (configuration not stated)	1.133
CC(C(=O)N(C)C)N1CCCN(C(=O)Oc2ccccc2)CC1 (configuration not stated)	-7.894
